Some of the results follow. Values without a mark were called inactive. Calls of active or inactive are those of the source. Rule as the data show it: active = max delta Tm above about 0.48 degrees C; inactive = the rest.
Biological target: Kelch-like ECH-associated protein 1 (Homo sapiens) (UniProt Q14145)
Assay: Tm shift of Keap1 Kelch upon compound binding – biophysical, thermal shift, RT-PCR instrument, cherry-pick, dose response (AID 651823)
Conditions: hits give high values; at 50 µM unless noted

Kelch-like ECH-associated protein 1 (Homo sapiens), sequence (Q14145 whole entry, looked up): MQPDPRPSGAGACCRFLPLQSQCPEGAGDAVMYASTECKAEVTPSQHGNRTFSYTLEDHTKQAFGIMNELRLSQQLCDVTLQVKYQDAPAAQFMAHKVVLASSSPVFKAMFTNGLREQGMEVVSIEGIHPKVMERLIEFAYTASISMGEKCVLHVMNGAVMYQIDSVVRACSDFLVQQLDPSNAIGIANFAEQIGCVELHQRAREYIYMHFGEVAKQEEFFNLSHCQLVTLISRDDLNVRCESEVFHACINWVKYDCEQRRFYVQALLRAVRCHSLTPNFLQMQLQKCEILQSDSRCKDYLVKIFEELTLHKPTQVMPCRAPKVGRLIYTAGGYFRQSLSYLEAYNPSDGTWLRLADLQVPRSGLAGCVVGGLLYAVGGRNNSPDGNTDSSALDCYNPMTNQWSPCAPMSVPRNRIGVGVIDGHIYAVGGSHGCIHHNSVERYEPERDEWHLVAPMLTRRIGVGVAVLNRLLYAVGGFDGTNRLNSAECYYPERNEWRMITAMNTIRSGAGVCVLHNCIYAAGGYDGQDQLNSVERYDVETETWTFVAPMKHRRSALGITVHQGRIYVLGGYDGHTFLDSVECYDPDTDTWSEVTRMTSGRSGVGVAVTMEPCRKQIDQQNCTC

Compound	max delta Tm
Cc1cccc(NS(=O)(=O)c2ccc(C)c(C(=O)NCC(c3ccccc3)N(C)C)c2)c1 (centres undefined)	-0.11 °C [at 0.8 µM]
Nc1ccc2nc3c(=O)[nH]c(=S)[nH]c3nc2c1	0.14 °C
COc1cc(OC)c(S(=O)(=O)Nc2ccccc2C(=O)O)cc1S(=O)(=O)Nc1ccccc1C(=O)O	0.77 °C (active)
COC(=O)C[n+]1cccc2ccccc21	-0.13 °C
CCCN(CCC)C(=O)C1c2ccccc2Oc2ccccc21	-0.08 °C [at 0.38 µM]
CCCC(=O)Nc1ccc(C(=O)NCCCn2ccnc2)cc1	-0.11 °C
CN1C(=O)c2cccc3c(N)ccc(c23)C1=O	0 °C [at 26 µM]
CCCC1OC23CCCCC2C(C#N)(C#N)C1(C#N)C(=N)O3 (centres undefined)	-0.1 °C [at 0.38 µM]
O=C(O)CC(Cn1cnnn1)c1ccccc1 (centres undefined)	-0.14 °C [at 3 µM]
O=C(Nc1ccccn1)C1CCN(S(=O)(=O)c2ccc3c(c2)OCCO3)CC1	-0.17 °C [at 0.38 µM]
CC1(C)CC(=O)C(N=Nc2c(F)cccc2F)=C(O)C1	-0.12 °C [at 6 µM]
O=C1CC(Cc2ccc(Cl)cc2)C(=O)N1c1cc(Cl)ccn1 (centres undefined)	-0.06 °C [at 0.38 µM]
CCN1/C(=C\c2ccc3ccccc3[n+]2CC)Sc2cc(C)ccc21	-0.01 °C [at 26 µM]
O=C(CCc1ccccc1)NNc1ccc(F)cc1	-0.17 °C [at 0.8 µM]

Source: PubChem BioAssay AID651823 (Broad Institute, 2012)
